Results from PubChem BioAssay.
Records with an inconclusive call do not appear. Activity calls are given as the source filed them. Cut-off read from the data, not from the text of the source, unless noted: active = inhibition above about 80%; inactive = the rest.

Legend:
[1] = growth inhibition of DIPG glioma cells, dose response, cell-based, SU-DIPG-XVII, MIPE5.0, CellTiter-Glo, qHTS (AID 1347060; cut-off not given, nearly all actives have AC50 up to about 26 µM;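 for AC50: cells exposed to compound for 48 hours before viability readout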); conditions: SU-DIPG-XVII viability, CellTiter-Glo ATP luminescence
[2] = viability loss in pontine glioma line – cell-based, SU-DIPG-XXV, MIPE5.0, CellTiter-Glo, qHTS, dose response (AID 1347065; cut-off not given, nearly all actives have AC50 up to about 26 µM;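 note: cells exposed to compound for 48 hours before ATP readout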); conditions: CellTiter-Glo ATP luminescence
[3] = JHH-DIPG-1 glioma cell viability, MIPE5.0 library, CellTiter-Glo luminescence, qHTS (AID 1347067; cut-off not given, nearly all actives have AC50 up to about 26 µM;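 note: cells exposed to compound for 48 hours before readout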); conditions: JHH-DIPG-1 glioma viability, CellTiter-Glo ATP luminescence
[4] = SU-DIPG-XXV glioma cell viability, MIPE5.0 library, qHTS (AID 1347068; cut-off not given, nearly all actives have IC50 up to about 30 µM;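 for IC50: cells exposed to compound for 48 hours before viability readout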)
[5] = sensitizers of A549 cells to miR-34 induction, primary screen, imaging, A549 dox-inducible miR-34, nuclei and caspase counts (AID 1347080;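 active = compounds whose cell count with miR-34 switched on is under 0.7 times the count with it off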); conditions: A549 miR-34 inducible, Hoechst nuclei count, 48 h
[6] = survival rescue of mitochondrial mutant cells in low glucose, primary screen, MELAS cybrids, Rieske KO mouse fibroblasts, CellTiter-Glo (AID 1508586;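 active = mean z-score across replicates of 1.96 or higher in either the MELAS or the Rieske mutant cell line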;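 note: z relative to plate mean and SD of compound and empty wells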)
[7] = LFS_MB_P medulloblastoma growth inhibition, cell-based, chromothripsis tumors, cisplatin or BGB combos (AID 1671449); conditions: LFS_MB_P medulloblastoma cells;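 note: cells exposed for 96 hours; 0% = vehicle DMSO and 100% = killing by high DMSO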
[8] = HDN33 neuroblastoma growth inhibition, cell-based, chromothripsis tumors, cisplatin or BGB combos (AID 1671450); conditions: HDN33 neuroblastoma cells, stronger effect = higher value;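 note: cells exposed to compound for four days; 0% = vehicle DMSO and 100% = cell killing by high DMSO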
[9] = ICB984 medulloblastoma cell growth inhibition, synergistic combos for chromothripsis tumors, cisplatin or BGB combos (AID 1671451; call rule not given here;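 note: cells exposed for 96 hours before readout; 0% = vehicle DMSO and 100% = killing by high DMSO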); conditions: ICB984 medulloblastoma cells, drug combinations, stronger effect = higher value
[10] = LFS_MB_1R medulloblastoma cell growth inhibition, synergistic combos for chromothripsis tumors, cisplatin or BGB combos (AID 1671452); conditions: LFS_MB_1R medulloblastoma cells, stronger effect = higher value;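 note: cells exposed for 96 hours before readout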
[11] = HTB85 osteosarcoma cell growth inhibition, synergistic combos for chromothripsis tumors, BGB or cisplatin IC20 combos (AID 1671453); conditions: HTB85 osteosarcoma cells, drug combinations, stronger effect = higher value;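 note: cells exposed for 96 hours before readout; 0% = vehicle DMSO and 100% = high DMSO killing control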
[12] = CRL2098 osteosarcoma cell growth inhibition, synergistic combos for chromothripsis tumors, BGB or cisplatin IC20 combos (AID 1671454); conditions: CRL2098 osteosarcoma cells, drug combinations, stronger effect = higher value;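 note: cells exposed for 96 h before readout; 0% = vehicle DMSO and 100% = killing by high DMSO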
[13] = HD-MB03 medulloblastoma cell growth inhibition, synergistic combos for chromothripsis tumors, BGB or cisplatin IC20 combos (AID 1671455; in the data active = inhibition above about 83%;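 note: 0% = vehicle DMSO and 100% = high DMSO as cytotoxic control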); conditions: HD-MB03 medulloblastoma cells, stronger effect = higher value
[14] = UWB1.289 ovarian carcinoma cell growth inhibition, synergistic combos for chromothripsis tumors, BGB or cisplatin combos (AID 1671456); conditions: UWB1.289 ovarian carcinoma cells, stronger effect = higher value;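 note: cells exposed to compound for four days; 0% = vehicle DMSO and 100% = killing by high DMSO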
[15] = LFS_MB_2R medulloblastoma cell growth inhibition, synergistic combos for chromothripsis tumors, cisplatin combos (AID 1671457); conditions: LFS_MB_2R medulloblastoma cells, stronger effect = higher value;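 note: cells exposed to compound for four days before readout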
[16] = MDA-MB-436 breast carcinoma cell growth inhibition, synergistic combos for chromothripsis tumors, BGB or cisplatin combos (AID 1671458; call rule not given here;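 note: cells exposed for 96 hours; 0% = vehicle DMSO and 100% = killing by high DMSO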); conditions: MDA-MB-436 breast carcinoma growth inhibition, drug combinations, stronger effect = higher value
[17] = UWB1.289_BRCA1 ovarian cancer growth, cell-based, BGB or cisplatin combinations (AID 1671459); conditions: UWB1.289 BRCA1 ovarian carcinoma, drug combinations, stronger effect = higher value
[18] = human astrocyte viability loss, single and combined drugs, cytotoxicity control for chromothriptic childhood tumor combination screen, cell-based, BGB or cisplatin IC20 combos (AID 1671460); conditions: Human astrocytes, drug combinations, stronger effect = higher value;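 note: cells exposed to compounds for 96 hours before viability readout; 0% = vehicle and 100% = killing control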
[19] = growth inhibition of BT084 medulloblastoma cells, cell-based, ICGC_MB145, cisplatin and BGB IC40 combos (AID 1671461); conditions: drug combinations, stronger effect = higher value;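 note: cells exposed to drugs for 96 hours; 0% = vehicle DMSO and 100% = high DMSO full killing control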
[20] = growth inhibition of RCMB18 medulloblastoma cells, cell-based, cisplatin and BGB IC40 combos (AID 1671462); conditions: stronger effect = higher value;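 note: cells exposed to compound for four days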
[21] = growth inhibition of CRL1545 osteosarcoma cells, cell-based, cisplatin and BGB IC20 combos (AID 1671464); conditions: stronger effect = higher value;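 note: cells exposed to compound for 96 hours before readout; 0% = vehicle DMSO and 100% = high DMSO killing control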
[22] = measured here: combination with BGB IC40, at 0.05 µM
[23] = measured here: with BGB IC20 combination, at 0.5 µM
[24] = measured here: with cisplatin IC20 combination, at 0.5 µM
[25] = measured here: combination with cisplatin, at 0.5 µM
[26] = measured here: combination with cisplatin, at 5 µM

## C=CC(=O)Nc1cccc(Nc2nc(Nc3ccc(Oc4ccnc(C(=O)NC)c4)cc3)ncc2F)c1
[1]
  AC50: 10.5 µM (active)
[2]
  AC50: 7.42 µM (active)
[3]
  AC50: 14.8 µM (active)
[4]
  IC50: 13.2 µM (active)
[5]; stronger effect = lower value, cell number ratio, induced over uninduced
  fold change: 0.924 (inactive)
[5]; measured here: relative caspase fold change +Dox/-Dox
  fold change: 0.336
[5]; measured here: total cells with miR-34 induction, stronger effect = lower value
  cell count: 4090
[5]; measured here: total cells without miR-34 induction
  cell count: 4430
[6]; MELAS cybrid survival, CellTiter-Glo 48 h, stronger effect = higher value
  z-score: 1.34 (inactive)
[6]; Rieske KO mouse fibroblast survival, CellTiter-Glo 72 h
  z-score: 1.7

## Cc1nc2cccc(N)c2c(=O)n1C1CCC(=O)NC1=O (centres undefined)
[1]
  outcome: inactive
[3]
  outcome: inactive
[4]
  outcome: inactive

## CN[C@@H]1CN(c2ccc3c(=O)c(C(=O)O)cn(-c4nccs4)c3n2)C[C@H]1OC
[1]
  AC50: 0.91 µM (active)
[2]
  AC50: 5.74 µM (active)
[3]
  AC50: 9.1 µM (active)
[7]; at 0.5 µM, stronger effect = higher value
  inhibition: -19.9% (inactive)
[7]; measured here: combination with BGB IC20, at 0.005 µM
  inhibition: -32.1%
[7]; measured here: combination with BGB IC40, at 0.005 µM
  inhibition: -41.7%
[7]; [22]
  inhibition: -39.5%
[7]; measured here: combination with cisplatin, at 0.5 µM, stronger effect = higher value
  inhibition: -37.3%
[7]; measured here: combination with cisplatin, at 5 µM, stronger effect = higher value
  inhibition: 59.3%
[8]; BGB combo, at 5 µM
  inhibition: 99.1%
[8]; at 0.5 µM
  inhibition: 57% (inactive)
[8]; cisplatin combo, at 5 µM
  inhibition: 99.4%
[8]; [23]
  inhibition: 48.4%
[8]; [24]
  inhibition: 56.4%
[8]; single agent, at 5 µM
  inhibition: 99.6%
[9]; BGB IC20 combo, at 0.005 µM
  inhibition: 19.2%
[9]; BGB IC40 combo, at 0.005 µM
  inhibition: -11.4%
[9]; BGB IC40 combo, at 0.05 µM
  inhibition: 100%
[9]; at 0.5 µM
  inhibition: -34.8% (inactive)
[9]; cisplatin combo, at 0.05 µM
  inhibition: 100%
[9]; cisplatin combo, at 0.5 µM
  inhibition: -31.3%
[9]; cisplatin combo, at 5 µM
  inhibition: -34.3%
[9]; measured here: 5 uM single agent, at 5 µM
  inhibition: -6.89%
[10]; at 0.5 µM
  inhibition: 3.38% (inactive)
[10]; [22]
  inhibition: 4.5%
[10]; [25]
  inhibition: 47.4%
[10]; [26]
  inhibition: 92.8%
[11]; at 0.5 µM
  inhibition: 51.4% (inactive)
[11]; measured here: with BGB IC20, at 0.5 µM
  inhibition: 49.9%
[11]; measured here: with BGB IC20, at 5 µM
  inhibition: 99.2%
[11]; measured here: with cisplatin IC20, at 0.5 µM
  inhibition: 42.9%
[11]; measured here: with cisplatin IC20, at 5 µM
  inhibition: 99.3%
[11]; single agent, at 5 µM
  inhibition: 99.2%
[12]; at 0.5 µM
  inhibition: 18.1% (inactive)
[12]; measured here: combination with BGB at IC20, at 0.5 µM
  inhibition: 27.9%
[12]; measured here: combination with cisplatin at IC20, at 0.5 µM
  inhibition: -2.11%
[13]; at 0.5 µM
  inhibition: 72.5% (inactive)
[13]; measured here: combo with BGB at IC20, at 0.5 µM
  inhibition: 63.8%
[13]; measured here: combo with cisplatin at IC20, at 0.5 µM
  inhibition: 74.4%
[14]; at 0.5 µM
  inhibition: 14.7% (inactive)
[14]; measured here: inhibition with BGB combination, at 0.05 µM
  inhibition: -25.3%
[14]; measured here: inhibition with cisplatin combination, at 0.05 µM
  inhibition: -22.6%
[15]; at 0.5 µM
  inhibition: -28.9% (inactive)
[15]; [25]
  inhibition: -26%
[15]; [26]
  inhibition: 34.8%
[16]; at 0.5 µM
  inhibition: 25.6% (inactive)
[16]; measured here: BGB combination, at 0.5 µM
  inhibition: 14%
[16]; measured here: BGB combination, at 5 µM
  inhibition: 70.2%
[16]; measured here: cisplatin combination, at 0.5 µM
  inhibition: 8.1%
[16]; measured here: cisplatin combination, at 5 µM
  inhibition: 85.8%
[17]; BGB combination, concentration series, at 5 µM
  inhibition: 94.6%
[17]; at 0.5 µM
  inhibition: 13.7% (inactive)
[17]; cisplatin combination, concentration series, at 5 µM
  inhibition: 98.3%
[18]; at 0.5 µM
  inhibition: 33.4% (inactive)
[18]; measured here: combo with BGB IC20, at 0.5 µM
  inhibition: 29%
[18]; measured here: combo with cisplatin IC20, at 0.5 µM
  inhibition: 13.3%
[19]; at 0.5 µM
  inhibition: -20% (inactive)
[19]; cisplatin combination, at 0.5 µM
  inhibition: -18.3%
[19]; cisplatin combination, at 5 µM
  inhibition: 37.6%
[19]; measured here: BGB IC40 combination 0.05 uM, at 0.05 µM
  inhibition: -77.9%
[19]; single agent, at 5 µM
  inhibition: 101%
[20]; at 0.5 µM
  inhibition: -5.3% (inactive)
[20]; cisplatin combo, at 5 µM
  inhibition: 84.6%
[20]; measured here: BGB IC40 combination, at 0.05 µM
  inhibition: -18.9%
[20]; [25]
  inhibition: 32.1%
[20]; single agent, at 5 µM
  inhibition: 87.5%
[21]; at 0.5 µM
  inhibition: 17.4% (inactive)
[21]; [23]
  inhibition: 16.9%
[21]; [24]
  inhibition: 16.4%
[21]; single agent, at 0.05 µM
  inhibition: 9.09%
[21]; single agent, at 5 µM
  inhibition: 99.7%
